# Laboratory results from the supplement of paper PMC6555819.
# Legend:
# Test in all cases: PBM binding z-score (relative to random genomic background probes); higher = stronger binding; sequences stand for … in GC…GCGATTGACAGCGTAGAATGAAGG
# [1] = test system: RARb homodimer (NR concentration 270 nM)
# Summary of the method: (§1)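 Probes were double-stranded and carried 34-nt variable regions with direct-repeat seeds, single-nucleotide variants, half-site ablations and random human genomic background sequences, printed on custom Agilent 4×180K protein-binding microarrays. Arrays were incubated 1 h with ligand-free nuclear receptor dimers in PBS pH 7.4, 2% milk, 0.02% Triton X-100, 1 mM DTT, 0.2 mg/mL BSA and 0.4 mg/ml salmon testes DNA. Antibodies against each partner (one per run) detected binding, and scanned fluorescence was regression-normalized. Binding z-scores use the random background probes as reference.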
# [2] = test system: RARg:RXRa (NR concentration 270 nM, RXRa partner concentration 90 nM)
# Summary of the method: as §1
# [3] = test system: RARg homodimer (NR concentration 270 nM)
# Summary of the method: as §1
# [4] = test system: RXRa DBDmut IVT, anti-RXR (DBD mutation: RXRa K156A/R161A, NR concentration 90 nM)
# Summary of the method: as §1
# [5] = test system: RXRa homodimer (NR concentration 180 nM)
# Summary of the method: as §1
# [6] = test system: THRa:RXRa (NR concentration 90 nM, RXRa partner concentration 90 nM)
# Summary of the method: as §1
# [7] = test system: THRa homodimer (NR concentration 90 nM)
# Summary of the method: as §1
# [8] = test system: VDR homodimer (NR concentration 270 nM)
# Summary of the method: as §1
Sequence,PBM binding z-score [1],PBM binding z-score [2],PBM binding z-score [3],PBM binding z-score [4],PBM binding z-score [5],PBM binding z-score [6],PBM binding z-score [7],PBM binding z-score [8]
TAGCCTAGGTCAGTGGGCCAGTATAGTACGCATC,2.1,2.45,3.58,-0.571,1.03,1.29,-0.197,-0.446
ACTAGCAGGCCAAGTGTGGGTCACTCAAACAAAG,2.25,2.53,1.51,-0.502,0.982,1.44,-0.207,-0.135
TCTCGGAGGACACGAAAGGTCAGAGCACGACATC,4.5,5.01,5.15,1.04,4.09,3.67,1.29,1.49
ACACCAAGGTGATCGTGAGGTCGTTGATACTAAC,1.69,2.28,0.878,1.13,1.64,3.42,2.39,2.69
CGAACTAGGTCAAGGATAGTGAATCTCCGCACGC,3.08,3.74,4.44,1.47,2.58,2.67,1.35,0.279
AGCACGAGGGCACGCTGAGTTGATAGCAGAGTAG,1.33,1.97,2.42,1.87,1.52,2.05,0.103,0.992
GCTTACGGGTCAAAGGTTATAGCCTGAATAGAAT,3.15,6.87,4.5,2.7,9.3,4.01,-0.0478,1.65
AGCTCTAGGTAAAGATAGTTCAGTGAATGCAAAT,1.34,0.3,0.62,-0.0733,0.094,0.782,0.107,0.592
CGAACTAGGTCAAGGACCGTGAATCTCCGCACGC,2.79,3.42,4.01,1.15,2.32,2.46,0.938,-0.163
TCATATAGGTAAAACGTGAAAGTCGGTGTGGTAA,-0.166,0.237,-0.0627,1.62,0.564,0.025,-0.0697,0.126
GCTATTAGTTGAAAGGGCAGCCGAATGATTCTCG,1.51,0.552,0.863,0.695,0.636,-0.12,-0.775,-0.507
TGAACGAGGTTATAAGATCAGGGAACGTTGCAAA,0.253,1.53,1.1,0.444,2.02,1.43,-0.282,0.372
CCTACTGGGCCAAGGTCAATGATCAGTCAAAGCA,3.38,3.51,3.62,0.404,3.12,3.18,1.77,1.61
CCTTACGGATCAAGGTTATAGCACGGGTGGTACG,0.857,0.538,0.518,-0.178,0.793,1.16,0.694,0.886
CGTCCAAAGTCAAGGTCAGTGAAAGAGACTCGAA,3.54,3,3.58,1.13,2.53,3.03,2.06,1.29
ACTAGTTGGTCAGCTGAGGTCACCCACAATTCGG,4.38,4.14,4.02,1.19,3.69,4.97,5.19,3.57
ATCGAAAGGTCGACGAGGTGAGGATACACCGTTT,3.11,4.27,4.37,1.15,4.45,4.09,2.24,1.2
TCATATAGGTAAACAGGTGAAAGACCGTAAGTTA,0.437,0.712,0.452,1.32,1.17,0.539,0.114,0.225
ACAGACAGGTGAGTGAAAGTAACTCAGCTGGACG,-0.349,0.188,0.291,-0.517,0.309,-0.377,-0.737,-0.536

Sequence,PBM binding z-score [1],PBM binding z-score [2],PBM binding z-score [3],PBM binding z-score [4],PBM binding z-score [5],PBM binding z-score [6],PBM binding z-score [7],PBM binding z-score [8]
CCTGCCAGGTCATGGTCAGCTAATCTACAGTATG,3.28,4.12,4.46,1.81,3.17,3.64,2.48,0.972
CTTCCAAGGTCAGAGAGGTCAGTGAATGCCGAGT,5.27,6.1,7.29,2.97,5.22,4.3,2.74,5.58
TGAATGAGGGTATAAGATCAGGGAACGTTGCAAA,-0.0361,0.617,0.546,-0.155,0.383,0.461,-0.277,0.159
CCTTACGGGTCACTCCCGGTTATAGCATCGGAGT,2.94,4.42,4.31,1.43,4.33,3.71,0.272,1.14
CCTGCTAGGTCAATGGTCTGCTAAAGCAGCTCGC,2.64,3.31,3.96,1.75,1.63,2.31,0.724,-0.14
TCTAGCAGACCAGAGGGTCACTCAAGAGGTACGG,2.18,1.95,1.42,-0.0475,2.19,1.43,-0.387,0.415
GCTCGGAGTACAAGGTCAGAGCTTTGTCCGTAGA,2.65,2.42,2.48,1.1,2.11,2.63,1.23,0.858
CCTCGGAGGACAACAGGAGGTCACAGCTGCCAGA,4.25,4.52,3.89,0.736,3.9,3.81,2.24,2.42
TCTTGAAGATCAAGCAGGTTAAGAAAGCCTGAGT,-0.113,-0.172,-0.516,0.456,0.318,0.216,-0.679,-0.115
CAAACTAGGTCTAGAGGTCAAAGTCCGCTTCCCG,4.55,5.26,4.46,1.89,5.98,3.8,1.56,4.46
ACTAGTTGGTCAGCTGAAGTCACACACAATTCGG,0.741,0.686,0.796,0.337,0.297,0.346,-0.0517,0.0981
TCGAGTAGGTTACCAATGGGGCATTTAGCTTTCT,0.597,1.09,0.384,0.219,0.324,-0.0531,-0.844,-0.414
TTACCAAGGTGAGCTGAGGTCGTTAATCCAACTC,1.49,0.963,0.731,-0.172,1.12,4.42,1.8,1.33
AGAATCAGGTTACCAAAGATCAGGGAAACGCTTG,0.374,0.744,0.974,0.0556,0.775,1.36,0.124,-0.469
CCTGCTAGGTCAATGGACAGCTAAAGCAGCTCGC,2.51,3.34,4.17,1.5,1.8,1.95,0.0455,0.153
ACTATTAGTTGACTTAGGGTAACCGATACGACGC,0.611,0.744,0.754,0.853,0.525,2.77,1.43,0.184
AACGAAAGGTCGAGGTGAGTATAGAGAAAGGGAA,2.86,4.68,4.73,0.969,5.03,2.96,0.451,0.21
CTTACTGGGCCACGAAAGGTCATTGATTCAGTGA,4.85,5.14,4.77,1.19,5.84,4.12,1.15,1.78
ATCTCTAGGTAAGAGTCAGTTCAGTGAAGAACGC,0.813,0.338,0.332,0.262,0.0582,0.853,0.649,0.916

Sequence,PBM binding z-score [1],PBM binding z-score [2],PBM binding z-score [3],PBM binding z-score [4],PBM binding z-score [5],PBM binding z-score [6],PBM binding z-score [7],PBM binding z-score [8]
CATACTGGGTCAGCTAGGCCAGAGTAGGGACGGC,2.13,2.65,3.42,-0.42,1.39,1.53,0.0605,-0.0161
TCGAGCAGGTTAGTCGGGGCATTCAGCCAACATA,0.497,-0.142,-0.25,-0.118,-0.199,1.21,-0.236,0.432
TCATATAGGTAAAGCTGAAAGTCGAACGATATGA,-0.67,0.267,0.377,0.431,0.587,-0.286,-1.16,-0.537
CTCGAAAGGTCGGGCTCAGGTGAGTATACCAAAC,2.49,4.07,3.19,0.869,3,3.46,1.06,0.356
TCTAGTTGGTCAGGGAGGTCACACACGACGGGTA,4.42,4.31,3.88,1.08,4.14,3.63,2.88,3.18
CCAGACCGGTGAGAAGGTAACTCAGCCTCGATTA,0.199,0.0096,0.0397,-0.539,-0.308,-0.0126,-0.0326,0.281
TCAGACAGGTGAATGTAACTCAGGTACGCAGTCG,0.305,0.399,0.476,1.01,0.802,0.274,0.15,0.463
CGTCCAAGCTCATAGGAGGTCAGTGAAGACAGAT,2.8,1.69,2.04,0.593,1.22,2.38,0.642,0.938
GCTAGCAGGCCATTTGGGTCAATCAATGACGGGC,1.62,0.878,1.21,0.0646,0.805,1.87,0.12,-0.0302
TTACAAAGGTGAAGGTCGTTGATCCCTCTGTAGA,2.91,3.09,2.66,0.165,3.13,2.1,0.228,1.08
CCTCGGAGGACAGCAGGTCAGAGCTGTCCGCTTT,2.25,2.17,1.91,-0.0565,0.242,1.74,0.123,-0.273
CCTATTGGTTGACCATAAGGGCAACCGAAGCTCG,1.47,0.997,0.631,-0.724,0.512,1.62,0.504,-0.166
GCACACAGGTGAAACGCAGGTAACTCAGGGTGGC,0.327,1.15,0.263,-0.192,0.954,1.47,-0.486,-0.299
TCTATTAGTTGATTAGGACAACCGAAACAGCGGA,0.549,0.758,0.926,1.39,0.79,1.84,1.63,1.03
ATCTCTAGGTAAAGATAGTTCAGTGAATGCAAAT,0.887,0.422,0.748,-0.0413,0.163,0.71,0.0896,0.419
AGGCAAAGTTCACTAGGTAACGTAAGATTCAGCT,3.64,4.78,5.51,4.22,3.75,2.15,0.37,4.15
CTCGAAAGGTCGGTGGAGGTGAGTATACGGATAA,2.57,2.73,2.83,0.607,2.32,4.27,0.235,0.546
TCATATGGGTAAATGCTAGGTGAAAGTCCGATCT,0.561,0.294,-0.0205,0.923,0.517,1.38,0.395,-0.156
GCTAGCAGGCCAATTGGGTCACTCAATGACGGGC,1.94,1.01,1.15,-0.58,0.841,1.66,0.0976,-0.328
